# Data from PubChem BioAssay (NCATS).
# “And” between values parts separate entries of the source, which are not always exact repeats. Equal values may be shown once. A number with no mark means an inactive call. Results filed as inconclusive are left out. Entries that show only a call come without a potency. The source made the active and inactive calls. The call rests on the fitted dose curve; in most records, active means well fitted curve in the direction sought with a large enough effect; inconclusive means small, poorly fitted or top-dose-only effect, or another doubt; inactive means no such curve, though single readings can be large; an effect the other way counts as inactive or inconclusive.
# Assays:
# [1] = qHTS to identify inhibitors of the type 1 interferon - major histocompatibility complex class I in skeletal muscle: primary screen against the NCATS Pharmaceutical Collection (AID 1347407); conditions: human skeletal muscle cells, IFN-b-induced MHC-I HiBiT luminescence, 24 h; series mostly up to 45.9 µM;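 further: luminescence of HiBiT knocked into endogenous HLA-B as interferon-induced MHC class I level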; further: potency means the concentration at half of the fitted maximal effect
# Method in brief: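 Immortalized human myoblasts (C25cl48) with HiBiT knocked into endogenous HLA-B*08:01 were stimulated with 4.0 ng/ml IFN-beta and treated with compounds ([…] top 46 uM) for 24 hrs at 37 C. HiBiT lytic luminescence read.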
# [2] = tested on: Zika virus NS2B-NS3 protease (linked); assay: 384 well plate NINDS AMC confirmatory qHTS for Zika virus inhibitors (AID 1347163); conditions: Recombinant NS2B-NS3 protease, Ac-VKTGKR-AMC fluorescence; series mostly up to 1 mM; further: nearly all actives have a fitted effect of over 50% in size; further: potency means the concentration at half of the fitted maximal effect;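 on activity change, negative = inhibition: linked protease at 5 30 or 60 nM final depending on run; fluorescence of AMC released from Ac-VKTGKR-AMC peptide cleaved by the protease; top concentration of the series differs between compounds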
# Method in brief: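 Linked NS2B-NS3 protease (final 5 nM, 30 nM or 60 nM) was preincubated with compounds (final up to 1 mM) for ~15 minutes. Ac-VKTGKR-AMC substrate (final 30 microM) then reacted for 25 minutes at room temperature in the dark. Fluorescence (ex 355/em 460 nm) was normalized to no-enzyme and no-inhibitor controls.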
# [3] = tested on: Zika virus NS2B-NS3 protease (linked construct); assay: 384 well plate NINDS Rhodamine confirmatory qHTS for Zika virus inhibitors (AID 1347164); conditions: rhodamine-110 peptide substrate fluorescence;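 further: fluorescence from protease cleavage of Ac-LKRR-rhodamine 110 substrate; potency means the concentration at half of the fitted maximal effect; nearly all actives have a fitted effect of over 65% in size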
# Method in brief: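 Linked NS2B-NS3 protease (final 5, 30 or 60 nM) preincubated ~15 minutes with compounds, then 10 microM Ac-LKRR-Rhodamine 110 added. Fluorescence (485/538 nm) read after 25 minutes at room temperature, normalized to no-enzyme and no-inhibitor controls.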
# [4] = Vero cells viability qHTS for Zika virus inhibitors (AID 1347167); conditions: cytotoxicity counter-screen (Zika); series mostly up to 45.9 µM
# Method in brief: (§1)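 Cells seeded at 2.5 x 10^5 cells/mL in DMEM with 4% FBS and attached overnight at 37 degrees C, then exposed to compound for 24 to 48 hours. Viability read as ATP content by CellTiter Glo luminescence.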
# [5] = HepG2 cells viability qHTS for Zika virus inhibitors (AID 1347168); conditions: Zika counter-screen; series mostly up to 45.9 µM; further: potency means the concentration at half of the fitted maximal effect
# Method in brief: as §1
# [6] = Tertiary RLuc qRT-PCR qHTS assay for Zika virus inhibitors (AID 1347169); conditions: infected Vero cells, reporter luminescence, 48-72 h; series mostly up to 45.9 µM; further: nearly all actives have a fitted effect of over 55% in size; further: potency means the concentration at half of the fitted maximal effect; on activity change, negative = inhibition: top concentration of the series differs between compounds
# Method in brief: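 Vero cells (1,000/well) infected with recombinant ZIKV-RLuc (Cambodian) at MOI 1-2 after compound addition, 48-72 hrs at 37 degrees C. Live-cell Renilla luciferase substrate added; luminescence read after 1-1.5 hrs.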
# [7] = target: Lysine-specific demethylase 5B (Homo sapiens) (UniProt Q9UGL1); assay: Optimization screen for KDM5B Histone Demethylases FDH coupled qHTS against the LOPAC library (AID 1347166); conditions: KDM5B demethylation, FDH-coupled NADH fluorescence (FDH is formaldehyde dehydrogenase); series mostly up to 57.5 µM
# Chain of Lysine-specific demethylase 5B (Homo sapiens) (Q9UGL1 whole entry, looked up): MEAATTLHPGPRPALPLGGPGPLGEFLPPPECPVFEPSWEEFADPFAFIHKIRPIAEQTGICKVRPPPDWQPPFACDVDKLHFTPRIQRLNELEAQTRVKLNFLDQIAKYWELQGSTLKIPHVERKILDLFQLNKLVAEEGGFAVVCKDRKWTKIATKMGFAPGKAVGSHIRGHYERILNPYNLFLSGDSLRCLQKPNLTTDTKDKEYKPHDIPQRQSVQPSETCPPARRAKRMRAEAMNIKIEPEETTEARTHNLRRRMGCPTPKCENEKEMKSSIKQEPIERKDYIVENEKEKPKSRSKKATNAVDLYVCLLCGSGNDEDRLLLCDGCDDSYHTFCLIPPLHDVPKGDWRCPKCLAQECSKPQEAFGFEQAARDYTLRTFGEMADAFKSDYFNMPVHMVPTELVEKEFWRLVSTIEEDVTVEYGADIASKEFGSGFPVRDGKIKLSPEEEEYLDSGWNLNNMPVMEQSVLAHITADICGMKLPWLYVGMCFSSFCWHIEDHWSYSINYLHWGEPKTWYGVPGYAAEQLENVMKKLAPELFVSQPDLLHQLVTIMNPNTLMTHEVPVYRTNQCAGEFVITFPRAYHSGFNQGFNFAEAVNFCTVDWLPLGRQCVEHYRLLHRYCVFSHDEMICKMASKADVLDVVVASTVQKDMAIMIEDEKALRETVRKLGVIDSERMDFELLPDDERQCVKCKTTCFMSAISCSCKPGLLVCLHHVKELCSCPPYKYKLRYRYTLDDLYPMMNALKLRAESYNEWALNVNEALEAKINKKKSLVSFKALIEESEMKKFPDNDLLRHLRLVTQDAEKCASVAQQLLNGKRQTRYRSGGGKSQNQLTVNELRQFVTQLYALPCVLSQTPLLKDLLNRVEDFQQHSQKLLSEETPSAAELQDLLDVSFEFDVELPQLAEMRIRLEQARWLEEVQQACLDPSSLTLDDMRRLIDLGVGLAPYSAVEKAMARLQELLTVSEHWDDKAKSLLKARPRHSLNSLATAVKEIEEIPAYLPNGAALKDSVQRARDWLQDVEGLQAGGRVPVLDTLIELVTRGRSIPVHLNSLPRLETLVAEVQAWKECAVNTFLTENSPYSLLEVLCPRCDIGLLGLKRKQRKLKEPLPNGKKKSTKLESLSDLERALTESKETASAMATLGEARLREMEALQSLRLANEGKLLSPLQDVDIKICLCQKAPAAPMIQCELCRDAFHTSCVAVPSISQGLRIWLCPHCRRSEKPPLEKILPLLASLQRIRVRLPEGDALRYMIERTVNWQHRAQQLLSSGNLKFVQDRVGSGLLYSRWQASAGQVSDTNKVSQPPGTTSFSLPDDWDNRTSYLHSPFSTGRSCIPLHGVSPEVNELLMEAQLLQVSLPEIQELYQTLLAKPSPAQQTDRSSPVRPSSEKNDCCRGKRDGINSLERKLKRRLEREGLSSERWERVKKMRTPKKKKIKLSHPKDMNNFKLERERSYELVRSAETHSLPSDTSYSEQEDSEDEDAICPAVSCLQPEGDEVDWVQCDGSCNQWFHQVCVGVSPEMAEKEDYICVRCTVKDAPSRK
# Method in brief: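 KDM5BDeltaAP (200nM final) preincubated 10 min with compound, then 12.5uM H3K4Me3, 25uM a-ketoglutarate, ascorbate, Fe(II), NAD+ and FDH added; 50mM HEPES pH 7.5, 0.01% Tween-20. NADH fluorescence (340/450 nm) change over 30 min, room temperature.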
# [8] = qHTS to identify inhibitors of the type 1 interferon - major histocompatibility complex class I in skeletal muscle: primary screen against the NCATS LOPAC collection (AID 1347405); conditions: iHSKM muscle cells, IFN-b-induced MHC-I HiBiT luminescence, 24 h; series mostly up to 45.9 µM;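 further: lytic HiBiT luminescence reporting HLA-B protein level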
# Method in brief: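 CRISPR-engineered immortalized human myoblasts (C25cl48) with HiBiT fused to endogenous HLA-B*08:01, stimulated with 4 ng/ml IFN-beta. LOPAC compounds tested as a 7-point 1:4.3 titration (top 46 uM final), 24 h at 37 C; lytic HiBiT luminescence read.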
# [9] = qHTS for inhibitors of adenylyl cyclases using a fission yeast platform: a pilot screen against the NCATS LOPAC library (AID 1347410); conditions: S. pombe CHP2027, fbp1-GFP fluorescence, 18 h, yeast expressing mammalian AC9 and human GNAS; series mostly up to 57.5 µM
# Method in brief: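 S. pombe CHP2027 (AC9-GNAS-PDE4D2) carrying PKA-repressed fbp1-GFP, incubated 18 h at 30C in EMM with LOPAC compounds at up to 57 uM. GFP gain-of-signal read by laser scanning cytometry; DMSO negative control.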
smiles,measurement,setting,value
CCC1Nc2cc(Cl)c(S(N)(=O)=O)cc2S(=O)(=O)N1 (stereo unspecified),Potency,[1],inactive
Oc1c(Cl)cc(Cl)c(Cl)c1Cc1c(O)c(Cl)cc(Cl)c1Cl,Potency,[2],35.5 µM (active)
same,Potency,[3],14.1 µM (active)
CC(=O)Nc1ncc([N+](=O)[O-])s1,Potency,[1],inactive
CCOCCn1c(N2CCCN(C)CC2)nc2ccccc21,Potency,[1],inactive
O[C@@H](c1cc(C(F)(F)F)nc2c(C(F)(F)F)cccc12)[C@H]1CCCCN1,outcome,[4],inactive
same,Potency,[5],20.8 µM (active)
same,Potency,[6],9.3 µM (active)
CCC(CC)(CC(=O)Nc1cccc(/C=C/c2nc(C3CCC3)cs2)c1)C(=O)O,Potency,[2],inactive
same,outcome,[4],inactive
same,Potency,[5],inactive
same,Potency,[6],inactive
same,Potency,[1],inactive
CCNC(=O)/C=C/c1cccc(Br)c1,Potency,[1],inactive
C=C1c2cccc(O)c2C(O)=C2C(=O)[C@]3(O)C(O)=C(C(N)=O)C(=O)[C@@H](N(C)C)[C@@H]3[C@@H](O)[C@H]12,Potency,[2],8.91 µM (active) and 316 µM (active)
same,Potency,[3],251 µM (active)
same,outcome,[4],inactive
same,Potency,[5],inactive
same,Potency,[6],inactive
NC(N)=NCc1cccc(I)c1,outcome,[7],inactive
same,outcome,[8],inactive
same,outcome,[9],inactive
NS(=O)(=O)c1cc(C(=O)O)cc(N2CCCC2)c1Oc1ccccc1,Potency,[1],inactive
CC1(COc2ccc(CC3SC(=O)NC3=O)cc2)CCCCC1 (stereo unspecified),outcome,[4],inactive
same,Potency,[5],inactive
same,Potency,[1],inactive
C=C[C@H]1CN2CC[C@H]1C[C@H]2[C@H](O)c1ccnc2ccc(OC)cc12,Potency,[6],inactive
NC1CCN(c2nc3c(cc2F)c(=O)c(C(=O)O)cn3-c2ccc(F)cc2F)C1 (stereo unspecified),Potency,[1],inactive
CCCCOC(=O)CC(CC(=O)OCCCC)(OC(C)=O)C(=O)OCCCC,Potency,[1],inactive
CC(=O)Nc1ccc(OC(=O)c2ccccc2OC(C)=O)cc1,Potency,[1],inactive
Cc1cn([C@H]2C[C@H](F)[C@@H](CO)O2)c(=O)[nH]c1=O,Potency,[1],inactive
CC(C)(C)CC(C)(C)c1ccc(O)c(-n2nc3ccccc3n2)c1,Potency,[1],inactive
O=C(O)C(Cc1cc(I)c(O)c(I)c1)c1ccccc1 (stereo unspecified),Potency,[3],112 µM (active)
same,"activity change, negative = inhibition",[6],-2.94% [at 1.74 µM]
same,Potency,[1],inactive
CCOC(=O)C(C#N)=C(c1ccccc1)c1ccccc1,Potency,[1],inactive
CC(O)Cn1cnc2c1c(=O)n(C)c(=O)n2C (stereo unspecified),Potency,[1],inactive
C[C@H]1O[C@@H](O[C@H]2CC[C@@]3(C)[C@H](CC[C@@H]4[C@@H]3C[C@@H](O)[C@]3(C)[C@@H](C5=CC(=O)OC5)CC[C@]43O)C2)C[C@H](O)[C@@H]1O[C@H]1C[C@H](O)[C@H](O[C@H]2C[C@H](O)[C@H](O[C@@H]3O[C@H](CO)[C@@H](O)[C@H](O)[C@H]3O)[C@@H](C)O2)[C@@H](C)O1,outcome,[4],inactive
same,Potency,[5],inactive
same,Potency,[6],0.415 µM (active)
same,Potency,[1],0.528 µM (active)
CCc1oc2ccccc2c1C(=O)c1cc(Br)c(O)c(Br)c1,Potency,[2],79.4 µM (active)
same,Potency,[3],28.2 µM (active)
same,outcome,[4],inactive
same,Potency,[1],inactive
CC(C)(C)NC[C@H](O)COc1nsnc1N1CCOCC1,outcome,[7],inactive
same,outcome,[8],inactive
same,Potency,[1],inactive
same,outcome,[9],inactive
NS(=O)(=O)Cc1noc2ccccc12,Potency,[1],inactive
CN=C(N)NCCC[C@H](N)C(=O)O,outcome,[7],inactive
same,outcome,[8],inactive
same,outcome,[9],inactive
CCOC(=O)[C@H](CCc1ccccc1)N[C@@H](C)C(=O)N1[C@H](C(=O)O)C[C@H]2CCCC[C@@H]21,outcome,[7],inactive
same,outcome,[8],inactive
same,outcome,[9],inactive
Cc1cccc(C)c1NC(=O)c1ccccc1C(=O)O,Potency,[1],inactive
O=C(Nc1ccc([N+](=O)[O-])cc1)Nc1ccc([N+](=O)[O-])cc1,Potency,[1],inactive
N#C/C(=C1\SCC(c2ccccc2Cl)S1)n1ccnc1 (stereo unspecified),Potency,[1],inactive
Cc1ncc(CO)c(C=O)c1O,Potency,[1],inactive
CCCc1ncc(C[n+]2ccccc2C)c(N)n1,Potency,[1],inactive
C[C@H]1[C@H]2CC[C@H]3[C@@H]4CC=C5C[C@@H](N(C)C)CC[C@]5(C)[C@H]4CC[C@]23CN1C,Potency,[1],inactive
COc1cc(C(=S)N2CCOCC2)ccc1O,Potency,[1],inactive
CC(C)NCC(O)c1ccc2ccccc2c1 (stereo unspecified),Potency,[1],inactive
CC(C)=CCOc1ccc(/C=C/C(=O)c2ccc(OCC=C(C)C)cc2OCC(=O)O)cc1,Potency,[2],39.8 µM (active)
same,"activity change, negative = inhibition",[6],84.9% [at 5.25 µM]
same,Potency,[1],inactive
O=C1OC2(c3ccccc31)c1cc(Br)c(O)c(Br)c1Oc1c2cc(Br)c(O)c1Br,Potency,[1],inactive
COc1ccc(-c2cc(C(F)F)nn2-c2ccc(S(N)(=O)=O)cc2)cc1F,Potency,[1],inactive
CC1(C)OC[C@@H]2O[C@@]3(C(=O)O)OC(C)(C)O[C@H]3[C@@H]2O1,Potency,[1],inactive
COc1cc(O)c(C(=O)c2ccccc2)cc1S(=O)(=O)O,Potency,[1],inactive
